The campaign covered roughly 6,200 compounds. About 2,900 (47%) were called active. The set was probably picked from earlier hits. This is one part of the list. Values without a mark were called inactive. No stated cut-off is given here; in the data, active means inhibition above about 50%; inactive means the rest.

A short description of the experiment: Mycobacterium tuberculosis growth inhibition, primary screen (AID 1259343). The settings on record: inhibition: at 10 µM, active compounds read high; outcome: 10 uM.
As usually defined, the inhibition is the change of the read-out against control, counted positive when it falls. Take `CC(O)CNc1ncnc2c1c(-c1ccccc1)cn2-c1ccc(Cl)cc1` (stereo unspecified): the inhibition is 99.4% (active).

With `O=S(=O)(CCCOc1ccc2c(c1)OCO2)N1CCCCC1`, the inhibition was 88.8% (active).

For the compound `C=CC[n+]1c(-c2ccccc2)csc1Nc1ccccc1OC`, the inhibition is 88.1% (active).

Regarding `Cc1ccc(-n2ccnc(NCC(C)c3ccccc3)c2=O)cc1C` (stereo unspecified), the inhibition was 68.9% (active).

Consider `O=C1C(=C2SCCS2)CCCC12CC2c1ccccc1` (stereo unspecified), for which the inhibition was 50.8% (active).

In the case of `CCN(CC)CCNC(=O)c1cc(NC(=O)Nc2cccc(Br)c2)ccc1N1CCCCC1`, the inhibition is 39.5%.

As to `CC(C)Nc1nc(-c2ccc(Br)s2)cs1`, the inhibition was 17.8%.

Turning to `Cc1cc(C=NNC(N)=S)c(C)n1CC(F)(F)F`, the inhibition was 4.28%.

On to `CCOC(=O)c1ccc(N=Cc2c(O)[nH]c(=O)[nH]c2=O)cc1`, for which the inhibition is 73.1% (active).

In the case of `O=C1N=c2ccccc2=C1N=Nc1nc(O)c(-c2c(O)[nH]c3ccccc23)s1`, the inhibition was -14%.

As for `COC(=O)C(Cc1ccc(OCCn2c(=O)sc3cc(C(=O)c4ccccc4)ccc32)cc1)C(=O)OC`, the inhibition is 51.7% (active).

Take `CC(C)c1csc(C2CCN(C(=O)CCc3ccsc3)CC2)n1`: the inhibition was 83.6% (active).

On to `O=C1C(=Cc2ccc(N3CCCCC3)cc2)COc2ccccc21`, for which the inhibition is 53% (active).

With `CN(Cc1ccc(Cl)c(Cl)c1)C(=O)c1csc(-c2cccs2)n1`, the inhibition was 56.2% (active).

Consider `Cc1ccc(-c2c(C)nn3c(NCc4cccnc4)cc(C)nc23)cc1`, for which the inhibition was 30.6%.

For `Cc1ccc(-c2c(C)nn3c(NCCc4ccccc4)cc(C)nc23)cc1`, the inhibition is -2.64%.

Regarding `Cc1ccc(Sc2ccc(NC(=O)Cn3cnnn3)cc2)cc1C`, the inhibition was 4.65%.

Regarding `CCCc1cc(=O)oc2cc(OC(C)C)c(Cl)cc12`, the inhibition was 23.5%.

As for `N#Cc1ccc(NC2CCN(c3ncccn3)CC2)cc1C(F)(F)F`, the inhibition is 26.1%.

Regarding `CC(=O)c1cc(CN2CCCC(C(=O)Nc3ccc(-c4cscn4)cc3)C2)cs1` (stereo unspecified), the inhibition was 70.9% (active).

As to `CC1CCCC(C)N1CCNc1ccc2c(-c3ccc(F)cc3)noc2n1` (stereo unspecified), the inhibition is 47.2%.

In the case of `C(=C\c1cccc(N2CCNCC2)c1)/c1ccccc1`, the inhibition is 90.8% (active).

As to `Cc1ccc(C2=CCN(Cc3nc4ccsc4c(=O)[nH]3)CC2)cc1`, the inhibition was 94.7% (active).

As to `CCc1cc(OCc2ccc(C(N)=O)cc2)ccc1Cl`, the inhibition is -54%.

Consider `Cc1nc(-c2ccc(Cl)cc2)nc(N2CCNCC2)c1Cc1ccccc1`, for which the inhibition is 97.6% (active).

In the case of `O=C(Nc1cccc(-c2cccc(Cl)c2)c1)C1CCN(C(=O)c2csnn2)CC1`, the inhibition is -4.87%.

In the case of `N#CCc1cccc(C(=O)Nc2cc(F)cc(N3CCCC3)c2)c1`, the inhibition is 84.4% (active).

As to `O=C(Nc1ccnn1C1CCCCC1)c1c(O)cc(F)cc1F`, the inhibition was 29.4%.

Consider `COC(=O)c1sccc1NC(=O)C=Cc1cccs1`, for which the inhibition was 81.4% (active).

For the compound `O=c1c2ccccc2nc(SCc2ccc([N+](=O)[O-])cc2)n1CC1CCCO1` (stereo unspecified), the inhibition was 26.6%.

As for `N#Cc1ccc(CNc2cccc(Br)c2)c(F)c1`, the inhibition was -12.4%.

For `O=C(Nc1ccc(-c2nc3ccccc3o2)cc1)C1CCN(C(=O)C2CCCCO2)CC1` (stereo unspecified), the inhibition is 34.5%.

For the compound `COc1cc(/C=C/c2ncc(C(=O)O)s2)cc(Cl)c1OC`, the inhibition was 80.2% (active).

Consider `COc1c(-c2coc3cc4c(cc3c2=O)CC(OC(C)=O)C(C)(C)O4)ccc2c1C=CC(C)(C)O2` (stereo unspecified), for which the inhibition was 77.7% (active).

Consider `COc1cccc(-c2ccccc2NC(=O)C2CCN(Cc3cc4ccccc4[nH]3)CC2)c1`, for which the inhibition is 17.3%.

Take `C[CH2][Hg][S]c1ccccc1C(=O)O`: the inhibition is 102% (active).

Turning to `CCC1(C)Oc2ccccc2C2CC(c3ccccc3)=NN21` (stereo unspecified), the inhibition is -17%.

Consider `CC(C)C(=O)Nc1sc2c(c1-c1nc3ccccc3s1)CCN(C(C)C)C2`, for which the inhibition was 95.2% (active).

For `O=C1CCCCC1Sc1nnnn1-c1ccc(O)cc1` (stereo unspecified), the inhibition was 41%.

Consider `CN(C)c1cccc(Nc2nccc3c2cc(-c2ccccc2)n3C)c1`, for which the inhibition was 74.6% (active).

Turning to `C=CCN1C(=O)NC(=O)/C(=C/c2ccc(OCc3ccccc3F)cc2)C1=O`, the inhibition was 37.1%.

Take `Cc1cc(Br)cc(Cl)c1NC(=O)C1(C)CC1(Cl)Cl` (stereo unspecified): the inhibition was -15.4%.

Regarding `Cc1ccc(-c2cnc(C(O)c3cc(C)cc(C)c3)[nH]2)cc1` (stereo unspecified), the inhibition is 61.7% (active).

`O=C(COc1ccc(F)cc1Br)NCCOc1ccc(Cl)cc1`: the inhibition was 77.7% (active).

For the compound `OC1(c2cccs2)C[N+]2=C(SCC2)N1c1ccccc1` (stereo unspecified), the inhibition is -3.48%.

Consider `CNC(=O)C1Sc2nc3scc(-c4ccccc4)c3c(=O)n2N=C1C` (stereo unspecified), for which the inhibition is 41.4%.

Regarding `O=S(Cc1cccc(C(F)(F)F)c1)Cc1ccc(Cl)cc1Cl` (stereo unspecified), the inhibition is 42.1%.

In the case of `CC(C(=O)NCc1ccccc1Cl)n1nnc(-c2ccco2)n1` (stereo unspecified), the inhibition was 56.3% (active).

On to `CN(Cc1cccc(Cl)c1)C(=O)NCc1cc(F)cc(F)c1`, for which the inhibition is 72.5% (active).

Take `CCOC(=O)C1(CCCc2ccccc2)CCN(C(=O)CC2=CCCCC2)CC1`: the inhibition was 16.7%.

With `CCCCNC(=S)NN=Cc1cccs1`, the inhibition was 103% (active).

On to `COc1cccc(C(=O)Nc2cc(C)nn2-c2nc(C)cc(=O)[nH]2)c1OC`, for which the inhibition was 101% (active).

With `CCS(=O)(=O)Oc1ccc(CN(C(=O)c2cccc([N+](=O)[O-])c2)C(C)C)cc1`, the inhibition was -14.5%.

Regarding `CC1CC1c1ccc(CCC(=O)Nc2ccccn2)o1` (stereo unspecified), the inhibition was 48.8%.

Turning to `Cc1ccc(-c2csc(-c3ccc(O)cc3)n2)s1`, the inhibition is 11.1%.

As to `O=C(c1ccc(N2CCCCC2)c([N+](=O)[O-])c1)N1CCc2ccccc21`, the inhibition is 23.8%.

With `COC(=O)c1ccc(NC(=O)CCc2ccncc2)cc1C`, the inhibition was 92.8% (active).

For `O=C(NCCc1c[nH]c2ccccc12)c1cn(Cc2ccccc2Cl)nn1`, the inhibition was 21.3%.

Turning to `O=C(O)c1cc(-c2ccccc2F)nc2cc(-c3ccc(Cl)cc3)nn12`, the inhibition was 88.1% (active).

In the case of `Cc1nn2c(NCCOCCO)cc(C(C)(C)C)nc2c1-c1ccccc1Cl`, the inhibition is 19.6%.

`COc1cccc(Nc2nc(C(N)Cc3ccc(C(F)(F)F)cc3)cs2)n1` (stereo unspecified): the inhibition was 75.8% (active).

Take `Oc1cccc(-c2cc(C3CCN(Cc4ccc5nonc5c4)C3)ccn2)c1` (stereo unspecified): the inhibition was 14.6%.

As to `COc1cccc(OCCCCOc2ccc3ccccc3c2)c1`, the inhibition is 78.5% (active).

With `O=C(Nc1cc(F)c(N2CCCC2)c(F)c1)C1CC1c1cccnc1` (stereo unspecified), the inhibition is 32.7%.

For `CC(OC(=O)c1ccc([N+](=O)[O-])o1)C(=O)Nc1ccccc1OC(F)F` (stereo unspecified), the inhibition is 101% (active).

As for `COc1cccc(Oc2ccc3c(C4CC4)noc3n2)c1`, the inhibition is 93% (active).

On to `Cc1cccc(-c2ccc(NC(=O)C3CCN(C(=O)CCc4cnn(C)c4)CC3)cc2)c1`, for which the inhibition was 87.8% (active).

As for `O=C(Nc1ccc2ccccc2n1)C1CC2CCC1C2` (stereo unspecified), the inhibition is 45.8%.

As to `N#CC(C(=O)CC1CCCC1)c1nc(N)nc(Nc2ccccc2)n1` (stereo unspecified), the inhibition is 1.29%.

For the compound `CCOc1ccc2c(c1)C=C(C(=O)NCc1ccco1)CO2`, the inhibition was -9.65%.

Turning to `Cc1cc(F)ccc1S(=O)(=O)Nc1cc(-c2ccccc2)on1`, the inhibition is 69.6% (active).

For the compound `COc1ccc(-c2ccc(C(=O)N3CCC(C(N)=O)C3)c(F)c2)cc1` (stereo unspecified), the inhibition was 69.6% (active).

On to `O=C1NC(=O)C(Nc2ccc(I)cc2)S1` (stereo unspecified), for which the inhibition was 27.9%.

On to `CC(=NNC(=S)NC(C)C)c1ccc(C(C)(C)C)cc1`, for which the inhibition was 5.89%.

With `Brc1ccc(-c2ccc(Br)cc2)cc1`, the inhibition was 38.3%.

With `N#Cc1c(NC(=O)c2ccc([N+](=O)[O-])s2)sc2c1CCCC2`, the inhibition is 99.4% (active).

On to `COCCCn1c(=S)[nH]c2sc3c(c2c1=O)CCCC3`, for which the inhibition was 20.5%.

`Nc1ccc2oc(-c3cccc(I)c3)nc2c1`: the inhibition is 60.4% (active).

Turning to `O=S(=O)(Nc1cc(Cl)cc(Cl)c1)c1cc(Cl)ccc1Cl`, the inhibition was 56.9% (active).

Turning to `O=[N+]([O-])c1ccc(Sc2nnnn2-c2ccccc2)c([N+](=O)[O-])c1`, the inhibition is 89.6% (active).

As to `CCc1cc(=O)[nH]c(-n2nc(C)cc2NC(=O)c2ccc([N+](=O)[O-])cc2)n1`, the inhibition was 101% (active).

For the compound `Clc1ccc2nc(NN=Cc3ccccn3)nc(-c3ccccc3)c2c1`, the inhibition is 92.1% (active).

For `COc1ccc2cc(-c3[nH]ncc3CNC(C)Cc3cccs3)ccc2c1` (stereo unspecified), the inhibition was 50.1% (active).

Turning to `CC1SC(=S)NN1c1ccccc1` (stereo unspecified), the inhibition is 92.6% (active).

For the compound `CCC(C)(C)C1CCC(NC(=O)c2ccnc(C)n2)CC1` (stereo unspecified), the inhibition was 70.8% (active).

For `Cc1ccc(OCC(O)Cn2c(C)cc(=O)n3ncnc23)cc1` (stereo unspecified), the inhibition was -1.37%.

For the compound `COc1cc(C(=O)NCC(=O)Nc2nc3c(ccc4ccccc43)s2)cc(OC)c1OC`, the inhibition was 88.5% (active).

On to `Oc1ccc(Cl)cc1Sc1cc(Cl)ccc1O`, for which the inhibition is 101% (active).

As for `CCN(C(=O)c1cccc(Br)c1C)c1ccccc1`, the inhibition is -6.9%.

As for `CCCOC(=O)c1cc(Br)ccc1NC(=O)c1ccc(C)nc1`, the inhibition was 8.93%.

With `O=C(CCl)N1CCN(c2ccccc2F)CC1`, the inhibition is 97.1% (active).

Turning to `CCCCSc1nnc2c(n1)OC=Nc1ccc(Br)cc1-2`, the inhibition was 82.3% (active).

For `Cc1ccc(C(=O)c2ccc(CC(=O)O)n2C)cc1`, the inhibition was 52.8% (active).

With `O=C(O)/C=C/C=C/c1ccccc1`, the inhibition was 38.2%.

For the compound `C=CCN=c1scc(-c2ccc(OC(F)F)cc2)n1N=C(C)c1ccc2c(c1)OCCO2`, the inhibition is 87% (active).

For the compound `CN1CCCc2cc(NC(=O)NCCC(=O)NC3CCCC3)ccc21`, the inhibition was 0.23%.

As to `CCOc1ccc(N=Cc2cccc([N+](=O)[O-])c2)cc1`, the inhibition was 96.3% (active).

Turning to `N#CCOc1ccc(CNc2ncc(Br)cn2)cc1`, the inhibition was 33.8%.

`Cc1ccc(OC(C)C(=O)Nc2ccc3c(c2)CCC3)cc1` (stereo unspecified): the inhibition was 1.9%.

For `CSc1nc2ccc(N=Cc3ccc4ncccc4c3)cc2s1`, the inhibition was -22.5%.

Regarding `Cc1cc(=O)[nH]c(-n2nc(C3CC3)cc2NC(=O)c2ccc(C(F)(F)F)cc2)n1`, the inhibition is 99.9% (active).
